Assay results reported in PubChem BioAssay (Tox21).
Results filed as inconclusive are left out. Activity calls are given as the source filed them. Unless noted, calls come from the whole dose curve; as a rule, active = well fitted curve in the direction sought with a large enough effect in the repeat runs; inconclusive = weak or mixed curves; inactive = no such curve, though single readings can be large; an effect the other way counts as inactive or inconclusive.

Legend:
[1] = qHTS assay for small molecule agonists of the p53 signaling pathway (AID 651631; calls by dose curve; note: nearly all actives have a fitted effect of over 15% in size; note: potency is the fitted concentration of half-maximal effect)
Outline: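 Testing took place in human colorectal HCT-116 cells with stable p53RE-driven beta-lactamase. After 16 h of compound exposure at 37 °C, a FRET substrate was added and fluorescence recorded 2 h later.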

[2] = qHTS assay for small molecules that induce genotoxicity in human embryonic kidney cells expressing luciferase-tagged ATAD5 (AID 651632); note: nearly all actives have a fitted effect of over 15% in size; note: potency is the fitted concentration of half-maximal effect
Outline: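 Cells were seeded at 2,000 per well, dosed with compound, and incubated 16 hr at 37C in 5% CO2. Luciferase activity was then quantified after a 30 min room-temperature incubation with Amplite.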

[3] = qHTS assay for small molecule agonists of the p53 signaling pathway - cell viability (AID 651633; calls by dose curve; note: nearly all actives have a fitted effect of over 30% in size; note: potency is the fitted concentration of half-maximal effect; for activity change, negative = cytotoxicity: series mostly up to about 83 µM)
Outline: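 Viability counter-read: CellTiter-Glo luminescence (30 min, room temperature) in the same p53RE-bla plates. These plates had been exposed to compounds for 16 h at 37 C.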

[4] = qHTS assay for small molecules that induce genotoxicity in human embryonic kidney cells expressing luciferase-tagged ATAD5 - cell viability (AID 651634; calls by dose curve; note: nearly all actives have a fitted effect of over 25% in size)
Outline: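 Cells (HEK293T, luciferase-tagged ATAD5) are seeded at 2,000 per well, dosed with compound or DMSO vehicle, and incubated 15.5 hr at 37C and 5% CO2. CellTiter-Fluor is added for 30 min before fluorescence is measured.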

[5] = qHTS assay for small molecule disruptors of the mitochondrial membrane potential (AID 720635); note: potency is the fitted concentration of half-maximal effect
Outline: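 Mitochondrial membrane potential tracked with Mito-MPS dye, red aggregates (ex 540/em 590 nm) against green monomers (ex 490/em 535 nm). Compound treatment 1 hr at 37C, dye 30 min in HepG2.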

[6] = qHTS assay to test for compound auto fluorescence at 590 nm (red) in HepG2 cells (AID 720674)
Outline: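 1 hr compound incubation on HepG2 cells, 37 C, 5% CO2; plate read ex 540 nm / em 590 nm; intensities reported as Rose Bengal sodium equivalents.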

[7] = qHTS assay to test for compound auto fluorescence at 535 nm (green) in HepG2 cells (AID 720675)
[8] = qHTS assay to test for compound auto fluorescence at 460 nm (blue) in HEK293 cells (AID 720678)
Outline: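 After cell attachment (4-5 hr, 37C), compounds were pinned onto HEK293 monolayers in 10% dialyzed FBS medium. The blue channel (405/460 nm) was read following overnight culture. Equivalency was calculated against triamterene.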

[9] = qHTS assay to test for compound auto fluorescence at 590 nm (red) in HEK293 cells (AID 720679)
Outline: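 Plates of HEK293 cells (10% dialyzed FBS) are treated with 23 nL compound or DMSO vehicle after a 4-5 hr attachment period, incubated overnight at 37C, and read for red fluorescence at 540/590nm.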

[10] = qHTS assay to test for compound auto fluorescence at 535 nm (green) in HEK293 cells (AID 720680)
[11] = qHTS assay to test for compound auto fluorescence at 460 nm (blue) in HEK293 cell free culture (AID 720681)
Outline: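 Blue fluorescence (Ex 405/Em 460 nm, triamterene-equivalent) was read immediately after pin transfer of compound or DMSO into medium (DMEM, 10% FBS) without cells.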

[12] = qHTS assay to test for compound auto fluorescence at 535 nm (green) in HEK293 cell free culture (AID 720682)
Outline: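 DMEM + 10% FBS, cell-free; cpd or DMSO pinned in; Ex485/Em535 read; output as fluorescein-equivalent signal.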

[13] = qHTS assay to test for compound auto fluorescence at 590 nm (red) in HEK293 cell free culture (AID 720683)
Outline: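 Red-channel autofluorescence of compounds in culture medium (DMEM, 10% FBS), no cells, measured at 540/590 nm. Rose Bengal sodium is the reference fluorophore for equivalence.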

[14] = qHTS assay to test for compound auto fluorescence at 590 nm (red) in HepG2 cell free culture (AID 720684)
Outline: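 No cells present: MEM + 10% FBS only. Compound pinned in, red label read (540/590 nm). Activity = fluorescence equivalent to Rose Bengal sodium.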

[15] = qHTS assay to test for compound auto fluorescence at 460 nm (blue) in HepG2 cell free culture (AID 720685)
Outline: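 Cell-free plates of MEM plus 10% FBS received 23 nL compound or DMSO vehicle; blue-channel (405/460 nm) intensity scored against triamterene as reference fluorophore.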

[16] = qHTS assay to test for compound auto fluorescence at 535 nm (green) in HepG2 cell free culture (AID 720686)
[17] = qHTS assay to test for compound auto fluorescence at 460 nm (blue) in HepG2 cells (AID 720687)
Outline: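 Blue-channel autofluorescence (Ex/Em 405/460 nm, triamterene-equivalent) was measured after 1 hr compound exposure at 37 C, 5% CO2. Cells were HepG2, plated overnight at 37 C in MEM plus 10% FBS.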

[18] = target: Glucocorticoid receptor (Homo sapiens) (UniProt P04150); experiment: qHTS assay to identify small molecule agonists of the glucocorticoid receptor (GR) signaling pathway (AID 720691; active = well fitted activation curve with a large enough effect in the signal ratio in the repeat runs, not every such curve was filed as active; the % refers to the signal ratio)
Sequence of Glucocorticoid receptor (Homo sapiens) (P04150 whole entry, looked up): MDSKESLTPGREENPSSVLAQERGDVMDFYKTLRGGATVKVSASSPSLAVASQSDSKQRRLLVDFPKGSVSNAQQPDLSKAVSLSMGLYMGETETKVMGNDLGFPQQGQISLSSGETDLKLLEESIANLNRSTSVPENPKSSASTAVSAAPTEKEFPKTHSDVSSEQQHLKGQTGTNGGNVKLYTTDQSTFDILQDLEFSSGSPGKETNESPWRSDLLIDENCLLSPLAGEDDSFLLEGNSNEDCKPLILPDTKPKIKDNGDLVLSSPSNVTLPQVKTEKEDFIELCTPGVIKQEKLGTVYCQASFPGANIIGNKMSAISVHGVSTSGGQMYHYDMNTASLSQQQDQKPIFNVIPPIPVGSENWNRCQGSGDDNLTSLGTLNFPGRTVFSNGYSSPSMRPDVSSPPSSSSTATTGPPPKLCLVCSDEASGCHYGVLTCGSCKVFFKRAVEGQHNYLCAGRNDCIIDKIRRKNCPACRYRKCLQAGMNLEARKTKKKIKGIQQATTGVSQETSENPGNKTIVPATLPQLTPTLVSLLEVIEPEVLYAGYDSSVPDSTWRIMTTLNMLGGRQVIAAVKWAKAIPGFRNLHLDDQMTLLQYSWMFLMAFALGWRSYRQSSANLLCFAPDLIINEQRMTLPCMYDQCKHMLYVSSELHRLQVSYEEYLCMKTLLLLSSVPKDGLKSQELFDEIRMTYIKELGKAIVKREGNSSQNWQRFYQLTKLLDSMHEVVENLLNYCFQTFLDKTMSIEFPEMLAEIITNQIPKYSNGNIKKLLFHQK
Outline: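 Steps: seed GR-bla HeLa cells, incubate 4 h at 37 C/5% CO2; pin-transfer DMSO-dissolved compounds; incubate 18 h at 37 C; add LiveBLAzer B/G FRET substrate; after 2 h at room temperature, measure fluorescence.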

[19] = target: Glucocorticoid receptor (Homo sapiens) (UniProt P04150); experiment: qHTS assay to identify small molecule antagonists of the glucocorticoid receptor (GR) signaling pathway (AID 720692; active = well fitted inhibition curve with a large enough effect in the signal ratio in the repeat runs, not every such curve was filed as active; the % refers to the signal ratio; note: potency is the fitted concentration of half-maximal effect)
Outline: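 Antagonism was scored as loss of dexamethasone-driven (5 nM final) reporter signal in HeLa cells bearing a glucocorticoid response element–beta-lactamase construct, after 18 h compound exposure at 37 C and 2 h FRET substrate loading.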

[20] = qHTS assay for small molecule disruptors of the mitochondrial membrane potential - cell viability (AID 720634; calls by dose curve;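 note: human HepG2 liver cancer cells; series mostly up to about 83 µM; nearly all actives have a fitted effect of over 20% in size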)
Outline: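 Cytotoxicity was measured by ATP quantitation in HepG2 wells that had first been treated with compound for 1 hr and stained with m-MPI dye; CellTiter-Glo incubation was 30 min at room temperature.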
% is set by controls: 0 for no effect and ±100 for the full control effect.

O=[N+]([O-])c1cccc(I)c1
inactive: Potency [1] | Potency [2] | Potency [3] | Potency [4] | Potency [5] | outcome [6] | outcome [7] | Potency [8] | outcome [9] | outcome [10] | Potency [11] | outcome [12] | outcome [13] | outcome [14] | outcome [15] | outcome [16] | outcome [17] | Potency [18] | Potency [19]

OCCCO
inactive: Potency [1] | Potency [2] | Potency [3] | Potency [4] | outcome [6] | outcome [7] | Potency [8] | outcome [9] | outcome [10] | Potency [11] | outcome [12] | outcome [13] | outcome [14] | outcome [15] | outcome [16] | outcome [17] | Potency [18] | Potency [19]

Cc1c(Cl)cccc1Nc1ccccc1C(=O)O
active: Potency [1] 21.1 µM | Potency [3] 18.8 µM | Potency [5] 11.9 µM
inactive: Potency [2] | Potency [4] | outcome [6] | outcome [7] | Potency [8] | outcome [9] | outcome [10] | Potency [11] | outcome [12] | outcome [13] | outcome [14] | outcome [16] | outcome [17]

S=c1[nH][nH]c(=S)s1
inactive: Potency [1] | Potency [2] | Potency [3] | Potency [4] | outcome [6] | outcome [7] | Potency [8] | outcome [9] | outcome [10] | outcome [12] | outcome [13] | outcome [14] | outcome [15] | outcome [16] | outcome [17] | Potency [18] | Potency [19]

COc1cc(C)c(Cc2cnc(N)nc2N)cc1OC
inactive: Potency [1] | Potency [2] | Potency [3] | Potency [4] | outcome [6] | outcome [7] | outcome [9] | outcome [10] | Potency [11] | outcome [12] | outcome [13] | outcome [14] | outcome [16] | outcome [17] | Potency [18] | Potency [19]

CCCCCCCCCCCCN1CCOCC1
inactive: Potency [1] | Potency [2] | Potency [3] | Potency [4] | outcome [6] | outcome [7] | Potency [8] | outcome [9] | outcome [10] | Potency [11] | outcome [12] | outcome [13] | outcome [14] | outcome [16] | Potency [18] | Potency [19]

CCCCCC1CCC(=O)O1 (configuration not stated)
inactive: Potency [1] | Potency [2] | Potency [3] | Potency [4] | Potency [5] | outcome [6] | Potency [8] | outcome [9] | outcome [10] | Potency [11] | outcome [12] | outcome [13] | outcome [14] | outcome [15] | outcome [16] | outcome [17] | Potency [19]

CC(C)Cc1nccs1
inactive: Potency [1] | Potency [3] | Potency [4] | outcome [6] | outcome [9] | outcome [10] | Potency [11] | outcome [12] | outcome [13] | outcome [14] | outcome [15] | outcome [16] | outcome [17]

CC(C)NC(=O)c1ccccc1N
inactive: Potency [1] | Potency [3] | Potency [4] | Potency [20] | Potency [5] | outcome [6] | outcome [7] | outcome [9] | outcome [10] | Potency [11] | outcome [12] | outcome [13] | outcome [14] | outcome [15] | outcome [16] | outcome [17]

CC/C=C/CCO
inactive: Potency [1] | Potency [3] | Potency [4] | Potency [20] | outcome [6] | outcome [7] | Potency [8] | outcome [9] | outcome [10] | Potency [11] | outcome [12] | outcome [13] | outcome [14] | outcome [15] | outcome [16] | outcome [17] | Potency [18]

C=C[Si]1(C)O[Si](C)(C=C)O[Si](C)(C=C)O[Si](C)(C=C)O1 (configuration not stated)
inactive: Potency [1] | Potency [3] | Potency [4] | outcome [6] | outcome [7] | Potency [8] | outcome [9] | outcome [10] | Potency [11] | outcome [12] | outcome [14] | outcome [15] | outcome [16] | outcome [17] | Potency [19]

Cc1c(Nc2ncccc2C(=O)O)cccc1C(F)(F)F
active: Potency [5] 9.02 µM
inactive: Potency [1] | Potency [2] | Potency [4] | Potency [20] | fluorescence, relative to Rose Bengal [6] 0.539% [at 18.6 µM] | fluorescence, % of fluorescein control [7] -0.0599% [at 18.6 µM] | fluorescence, % of triamterene [8] 0.0756% [at 18.6 µM] | fluorescence, % of fluorescent control [9] 0.0414% [at 18.6 µM] | fluorescence, % of fluorescein [10] 0.0171% [at 18.6 µM] | fluorescence, % of fluorescent control [11] -0.115% [at 18.6 µM] | activity change [12] 0.0935% [at 18.6 µM] | fluorescence, % of Rose Bengal [14] 0.0144% [at 18.6 µM] | fluorescence, % of fluorescent control [15] 0.0612% [at 18.6 µM] | fluorescence, % of fluorescein control [16] -0.0657% [at 18.6 µM]

C[C@]12CCC(=O)C=C1[C@@H]1C[C@@H]1[C@H]1[C@@H]3[C@@H]4C[C@@H]4[C@@]4(CCC(=O)O4)[C@@]3(C)CC[C@@H]12
inactive: Potency [1] | Potency [2] | Potency [4] | outcome [6] | outcome [7] | Potency [8] | outcome [9] | outcome [10] | Potency [11] | outcome [12] | outcome [13] | outcome [14] | outcome [15] | outcome [16] | outcome [17]

Cc1ccc2c(Cl)cc(Cl)c(O)c2n1
inactive: outcome [6] | outcome [7] | outcome [9] | outcome [10] | Potency [11] | outcome [12] | outcome [13] | outcome [14] | outcome [15] | outcome [16] | outcome [17]
active: Potency [1] 2.37 µM | Potency [2] 5.96 µM | Potency [3] 0.944 µM | Potency [5] 9.44 µM | Potency [19] 16.9 µM

CCCCCCCCCCCCCCCCCCCl
inactive: activation [1] -2.7% [at 8.3 µM] | activity change, negative = cytotoxicity [3] -0.103% [at 8.08 µM] | activity, negative = cytotoxicity [4] -17.2% [at 8.08 µM] | ratio activity, negative = MMP loss [5] -5.25% [at 8.08 µM] | fluorescence, relative to Rose Bengal [6] -0.0738% [at 3.72 µM] | fluorescence, % of triamterene [8] 0.0349% [at 3.72 µM] | fluorescence, % of fluorescent control [9] -0.145% [at 3.72 µM] | fluorescence, % of fluorescein [10] -0.0209% [at 3.72 µM] | fluorescence, % of fluorescent control [11] -0.0234% [at 3.72 µM] | activity change [12] 0.0076% [at 3.72 µM] | fluorescence, % of fluorescent control [13] 0.0246% [at 3.72 µM] | fluorescence, % of Rose Bengal [14] -0.217% [at 3.72 µM] | fluorescence, % of fluorescein control [16] 0.0829% [at 3.72 µM] | fluorescence, % of fluorescent control [17] -0.0032% [at 3.72 µM]

O=C(O)COCC(=O)O
inactive: Potency [1] | Potency [3] | Potency [4] | Potency [20] | outcome [6] | outcome [7] | Potency [8] | outcome [9] | outcome [10] | Potency [11] | outcome [12] | outcome [13] | outcome [14] | outcome [15] | outcome [16] | outcome [17] | Potency [19]
